Measured values published in PubChem BioAssay AID1851 (National Center for Advancing Translational Sciences (NCATS), 2009).
“And” between values parts separate entries of the source, which are not always exact repeats. Identical values can stand only once. The whole screen tested about 16,000 compounds, of which about 2,600 (16%) were called active. Not shown: some 20% with an inconclusive outcome. Calls come from the whole dose curve; as a rule, active = well fitted curve in the direction sought with a large enough effect; inconclusive = small, poorly fitted or top-dose-only effect, or effect the other way; inactive = no such curve, though single readings can be large or run the other way. These entries were drawn from the full list. Square brackets hold non-standard residues; d marks the D form. Peptide text beside a SMILES is read from it.

biological target: Cytochrome P450 2D6 (Homo sapiens) (UniProt P10635); test: Cytochrome panel assay with activity outcomes; conditions: recombinant CYP, pro-luciferin dealkylation, luminescence, p450-cyp2d6; series mostly up to 57.1 µM
Sequence (P10635 whole entry, looked up): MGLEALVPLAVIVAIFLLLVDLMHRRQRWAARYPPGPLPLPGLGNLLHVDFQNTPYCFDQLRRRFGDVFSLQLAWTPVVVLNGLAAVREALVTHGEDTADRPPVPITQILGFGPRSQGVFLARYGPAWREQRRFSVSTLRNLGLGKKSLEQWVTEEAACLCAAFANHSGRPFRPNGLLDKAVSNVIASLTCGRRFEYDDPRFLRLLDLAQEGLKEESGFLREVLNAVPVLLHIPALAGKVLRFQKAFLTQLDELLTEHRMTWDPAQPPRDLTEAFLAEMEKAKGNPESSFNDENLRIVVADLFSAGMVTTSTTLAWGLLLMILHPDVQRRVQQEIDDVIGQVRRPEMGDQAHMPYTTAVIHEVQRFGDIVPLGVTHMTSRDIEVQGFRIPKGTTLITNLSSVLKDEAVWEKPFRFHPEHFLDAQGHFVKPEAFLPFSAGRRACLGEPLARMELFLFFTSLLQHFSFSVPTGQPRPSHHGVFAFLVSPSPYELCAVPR
% is set by controls: 0 for no effect and ±100 for the full control effect.

AC50, inactive:
CCC(=O)O[C@@H]1[C@H](C)O[C@H](O[C@H]2[C@@H](N(C)C)[C@H](O)[C@@H](O[C@@H]3[C@@H](CC=O)C[C@@H](C)[C@@H](O)/C=C\C=C/C[C@@H](C)OC(=O)C[C@@H](OC(=O)CC)[C@H]3OC)O[C@H]2C)C[C@]1(C)O
CCC(CC)C(=O)c1c[nH]c(C(=O)NCCc2ccccn2)c1
CS(=O)(=O)c1ccc(Cn2c3c(c4cc(F)cc(F)c42)CCC[C@H]3CC(=O)O)cc1
O=C(O)C1CCN(c2ncccn2)CC1
Cc1ccc2[nH]c(=O)c(NC(N)=S)nc2c1
COC(=O)c1cc(NC(=O)CC2NC3CCCCC3NC2=O)cc(C(=O)OC)c1 (stereo not given)
CC[C@@]1(O)C(=O)COc2c1cc1n(c2=O)Cc2c-1nc1cccc(C(C)C)c1c2[Si](C)(C)C
O=C(C1CCN(S(=O)(=O)N2CCOCC2)CC1)N1CCN(c2ccccc2)CC1
CC(C)C[C@H]1C(=O)N2CCC[C@@H]2[C@]2(O)O[C@](NC(=O)[C@H]3C=C4c5cccc6[nH]c(Br)c(c56)C[C@H]4N(C)C3)(C(C)C)C(=O)N12
CCn1c(CCNC(=O)c2ccccc2Cl)n[nH]c1=S
CCN1CCN(C(=O)C2c3cc(OC)c(OC)cc3C(=O)N3CCc4ccccc4C23)CC1 (stereo not given)
CCOC(=O)CSc1n[nH]c(NC(=O)c2cccc(C)c2)n1
COc1cccc(/C=N/n2c(=S)n(C)c3cc(C)c(C)cc32)c1OC
O=C(c1ccccc1)c1ccc(OCCn2cnc3ccccc3c2=O)cc1
O=C(CO)N/N=C/c1ccccc1F
CCCNc1nc(NCC)nc(OC)n1
CSCC[C@H](C=O)NC(=O)[C@H](CC(C)C)NC(=O)[C@H](CC(C)C)NC(C)=O (Ac-Leu-Leu-[dM]-aldehyde)
Cc1cc2nnc(SCCCCN3C(=O)c4ccccc4C3=O)n2c2ccccc12
Cn1c(=O)c(-c2ccccc2)nc2cnc(OCc3ccccc3)nc21
CN1CCN(CCCNC(=O)C2CCN(c3nnc(-n4cccc4)s3)CC2)CC1
Cc1nn(C)cc1C(=O)NNC(=S)Nc1ccccc1
COc1cccc(C(CC(=O)Nc2cccc3ccccc23)NC(=O)c2ccccc2)c1 (stereo not given)
COC(=O)c1ccccc1OCC(=O)N1CCN(c2ccc(Cl)cc2)CC1
O=C(Nc1cccnc1Cl)C1c2ccccc2Oc2ccccc21
C/C(O)=C\c1nc2ccccc2oc1=O
COc1cc(-n2ccnc2SC)c(Cl)cc1Cl
Cc1cccc(-n2c(=O)c3c(n4cnnc24)-c2ccccc2CC32CCCCC2)c1
COc1ccc(CCNC(=O)c2nnn(CC(=O)Nc3ccccc3C)c2N)cc1OC
COc1cc(/C=N/NC(=O)c2cccc([N+](=O)[O-])c2)ccc1OCc1ccc(C)cc1
Cc1ccc(NC(=O)/C(=C/c2cccc([N+](=O)[O-])c2)NC(=O)C2CCCCC2)c(C)c1
Cc1ccc(-n2ccc(=O)c(-c3ccnc(SCc4cccc(Cl)c4)n3)n2)cc1
O=C(Nc1cc(C(F)(F)F)ccc1-n1cncn1)c1ccc(Br)cc1
COc1ccc(CCNC(=O)COC(=O)c2cnc(C)cn2)cc1
COc1ccc(OC)c2[nH]c(=O)c(CCNC(=O)c3ccc(S(=O)(=O)N(C)C)cc3)cc12
Cc1cc(C)c(C#N)c(SCC(=O)c2ccc(Cl)cc2Cl)n1
Cn1c(N)c(C(=O)CSc2ccc3c(c2)OCCO3)c(=O)n(C)c1=O
COCC(=O)N1CCC2(CC1)CN(Cc1ccccc1OC)C2
CC(C)NC[C@H](O)c1ccc(NS(C)(=O)=O)cc1
O=C(c1cccc(F)c1)N1CCC2(CCCN(Cc3nccs3)C2)CC1
CC(C)CC(=O)O/N=C1\C(=O)N(c2ccccc2)c2ccccc21
Cn1cccc1C(=O)N1CCC2(CCN(C(=O)Nc3cccc(F)c3)CC2)CC1
Cn1cccc1C(=O)N1CCC2(CCCN(c3cccc(-c4ccccc4)c3)C2)CC1
Nc1nc2n[nH]nc2c(=O)[nH]1
Cc1ccc(Cn2cnc3c(nnn3Cc3ccc(Cl)cc3)c2=O)cc1
COC(=O)[C@@]1(Cc2ccc(F)cc2)[C@H]2c3cc(C(=O)N4CCCC4)n(Cc4ccc(Cl)c(C(F)(F)F)c4)c3C[C@H]2CN1C(=O)c1ccccc1
O=c1c(-c2cccs2)nc2cnc(N3CCNCC3)nc2n1Cc1cccs1
Cc1ccc(-n2nc3c(c2NC(=O)c2cccs2)CSC3)cc1
Cc1ccccc1NC(=O)Cn1cnc2c1c(=O)n(C)c(=O)n2C
COc1cc(C(=O)NCC(c2cccnc2)N2CCN(C)CC2)cc(OC)c1OC (stereo not given)
N#CCCn1c(=O)c(-c2ccccc2)nc2cnc(OCc3ccccc3)nc21
CCCCOc1ccc(-c2nnn(CC(=O)c3c[nH]c4ccccc34)n2)cc1
CC(=O)NCCNc1ncnc2ccc(-c3ccc(C(=O)N(C)C)cc3)cc12
CN(C)C(=O)c1ccc(-c2ccc3ncnc(NCCN4CCOCC4)c3c2)cc1
O=C(COc1ccc2ccccc2c1)N1CCN(C(=O)c2cccnc2)CC1
CC(C)(C)c1ccc(S(=O)(=O)/C=C\C#N)cc1
Cc1cc(C2C(C#N)=C(N)Oc3n[nH]c(C)c32)c(C)s1 (stereo not given)
Cc1cccc(NC(=O)c2cc(N3C(=O)CCC3=O)ccc2Cl)n1
CC(=O)NS(=O)(=O)c1ccc(NC(=S)NC(=O)c2ccco2)cc1
N#Cc1nc(-c2ccc(F)cc2)oc1N1CCCC1
O=C1CC(c2ccccc2)Cc2nc(N3CCc4ccccc4C3)ncc21 (stereo not given)
COc1ccc(S(=O)(=O)Nc2cccc(Cl)c2)cc1OC
O=C1C(=O)c2ccccc2C(O)=C1C1CCC(c2ccc(Cl)cc2)CC1 (stereo not given)
COc1ccc(C(=O)N2CCC[C@@]3(CCN(C(=O)Nc4ccccc4)C3)C2)cc1
COCCn1c(=O)c(-c2cccc(F)c2)nc2cncnc21
Cc1cccc(CN2CCN(CC(=O)O)C2=O)c1
CCCNS(=O)(=O)c1ccc(OCC(=O)OC)cc1
CCNc1nc(NCC)nc(ON=C(C)C)n1
CN(C)C(=O)c1ccc(-c2cncnc2NC2CCNCC2)cc1
Cn1cc(-c2nc3cnc(Oc4ccccc4)nc3n(C3CC3)c2=O)c2ccccc21

AC50, active:
C[C@@H](CN(C)C)CN1c2ccccc2CCc2ccccc21 12.6 µM and 5.01 µM
COC(=O)c1ccc(NC(=S)NC2CCCCC2)cc1 15.8 µM
O=C(CC(c1ccccc1)c1ccccc1)Nc1ccc2c(c1)OCCO2 0.251 µM
C1CCC(C(C[C@@H]2CCCCN2)C2CCCCC2)CC1 0.501 µM
COc1ccccc1-c1nc(NCCNC(C)=O)c2ccccc2n1 6.31 µM
Nc1cc2c(nc3c4ccccc4c(N)cc3[n+]2-c2cccc3ccccc23)c2ccccc12 (tested in a mixture with another compound) 1.58 µM
COc1ccc(NC(C)=O)cc1NC(=O)CN1CCN(C2c3ccccc3-c3ccccc32)CC1 15.8 µM
CC(C)CC(C(=O)NCC1CCCO1)N(C(=O)Cn1nnc(-c2ccc(F)cc2)n1)c1ccccc1F (stereo not given) 20 µM
COc1ccc(NC(=O)NCCCN2CCCCC2C)cc1 (stereo not given) 1.58 µM
Cc1ccc(C)c(NC(=S)N(CCc2nc3cc(C)c(C)cc3[nH]2)Cc2cccnc2)c1 1 µM
CC(C)(C)CNC(CO)C12CC3CC(CC(C3)C1)C2 (stereo not given) 10 µM
COc1ccc(NC(=O)CSc2nnc(Cc3cccn3C)n2CCc2ccccc2)c(OC)c1 3.98 µM
Cn1c(-c2ccc(F)cc2)cnc1NCc1cccc(F)c1 0.0562 µM
CCn1c(SCC(=O)c2ccc3ccccc3c2)nnc1-c1cccs1 14.1 µM
Cc1sc(NC(=O)c2ccccc2)c(C(=O)NCCN(C)C)c1C 14.1 µM
CN(C)c1ccc(-c2nc(N(C)C)c3ccccc3n2)cc1 7.94 µM
Oc1ccc(CNCc2ccccc2)c2cccnc12 1.58 µM
CC(=O)NCCNc1ncnc2ccc(-c3ccccc3Cl)cc12 15.8 µM
O=C(c1ccncc1)N1CCC2(CC1)CN(c1ccccc1)C2 7.94 µM

activity, negative = inhibition, inactive:
CO/N=C\c1ccc(C(=O)N2[C@H](c3ccc(C)cc3)[C@@H](C)CC[C@H]2C(=O)OC)cc1 16% [at 11.4 µM]
Cn1c(=O)c2[nH]c(COCc3nc4c([nH]3)c(=O)n(C)c(=O)n4C)nc2n(C)c1=O 3.11% [at 11.4 µM]
O=[N+]([O-])c1ccc2ncccc2c1CCc1c([N+](=O)[O-])ccc2ncccc12 -19.7% [at 11.4 µM]
ON(CCc1ccccn1)Cc1ccccc1 -0.364% [at 11.4 µM]
Nc1n[nH]c2ccccc12 -3.15% [at 11.4 µM]
COc1cccc([C@H](O)Cn2cc(-c3cccc(CON=C(C)C)c3)nn2)c1 -1.23% [at 11.4 µM]
O=C1NC(=O)[C@@](Cc2ccccc2)(c2cccnc2)N1 1.34% [at 11.4 µM]
CS[C@@H](CC(=O)O)C(=O)O -10.1% [at 11.4 µM]
O=C(O)c1cccc(C(=O)O)c1S(=O)Cc1ccccc1 (stereo not given) -0.655% [at 11.4 µM]
Cc1c(C)c(C)c(CC2(C)CSC2)c(CC2(C)CSC2)c1C 7.89% [at 11.4 µM]
O=C(Nc1ccc(-c2cn3ccccc3n2)cc1)c1cc(Br)ccc1O -3.93% [at 11.4 µM]
CS(=O)(=O)Nc1ccc([N+](=O)[O-])cc1Oc1ccccc1 -0.21% [at 25.6 µM]
